Source: PubChem (several laboratories)
SENP8 block-1: blocks the human protease SENP8 | hit rate 1.2% among 330,000 | inhibition, % at 10 µM | Q96LD8 | purified SENP8, Z-RLRGG-aminoluciferin cleavage, luminescence; in the data active = inhibition above about 50%
Target sequence (Q96LD8 whole entry, looked up): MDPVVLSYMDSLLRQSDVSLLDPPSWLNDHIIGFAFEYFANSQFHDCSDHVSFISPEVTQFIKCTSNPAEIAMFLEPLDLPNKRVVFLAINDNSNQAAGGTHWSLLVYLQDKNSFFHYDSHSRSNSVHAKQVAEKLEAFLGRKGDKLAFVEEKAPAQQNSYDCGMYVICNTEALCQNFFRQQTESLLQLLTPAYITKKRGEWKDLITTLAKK
SENP6 block: SENP6 protease inhibition | inhibition, % at 10 µM | hit rate 1.8% among 330,000 | Recombinant SENP6 catalytic domain, aminoluciferin luminescence | AID 2599 | Q9GZR1;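 active = inhibition above about 50% at the single tested dose, limit read from the data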
SENP7 block: blocks the human protease SENP7; Q9BQF6; recombinant SENP7, Z-RLRGG-aminoluciferin luminescence, 40 min; inhibition, % at 5 µM; hit rate 1.5% among 330,000; AID 434973;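 active = inhibition above about 50% at the single test dose, limit read from the data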
SENP8 block-2: SENP8 (human) protease inhibition. AID 602440. hit rate 0.64% among 360,000. recombinant SENP8, Nedd8 substrate fluorescence. inhibition, % at 20 µM; in the data active = inhibition mostly above about 40%, no sharp cut-off; inactive = mostly below about 27%
HSP90 refold inh: inhibitors of HSP90 luciferase refolding in rabbit reticulocyte lysate | luciferase refolding luminescence, 3 h | inhibition, % at 5.6 µM | hit rate 0.91% among 290,000;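 active = inhibition above the screen-wide mean plus 3 SD, computed separately per campaign, cut at about 16% in these data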;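 note: inhibitors lower the luminescence because luciferase stays unfolded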
SENP8 conf: confirmation of human SENP8 protease inhibitors; shares compounds with SENP7 block; Recombinant SENP8, Z-RLRGG-aminoluciferin luminescence, 60 min; inhibition, % at 12.5 µM; hit rate 40% among 6,200; AID 488912;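 active = mean inhibition across replicates above about 50%, limit read from the data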
SENP6 conf: confirmation of human SENP6 protease inhibitors | hit rate 58% among 6,200 | inhibition, % at 12.5 µM | shares compounds with SENP7 block | recombinant SENP6, Z-RLRGG-aminoluciferin luminescence | AID 488915
SENP7 confirm: confirmation of human SENP7 protease inhibitors; inhibition, % at 12.5 µM; recombinant SENP7, Z-RLRGG-aminoluciferin luminescence, 40 min; AID 488917; hit rate 69% among 6,200; shares compounds with SENP7 block
Casp3 SENP sel: caspase-3 inhibition (SENP selectivity assay); shares compounds with SENP7 block; purified caspase-3, Z-DEVD-aminoluciferin luminescence, 60 min; inhibition, % at 12.5 µM; hit rate 60% among 6,200;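 active = mean inhibition above about 50%, limit read from the data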
Target sequence (P42574 28-227 limits assumed): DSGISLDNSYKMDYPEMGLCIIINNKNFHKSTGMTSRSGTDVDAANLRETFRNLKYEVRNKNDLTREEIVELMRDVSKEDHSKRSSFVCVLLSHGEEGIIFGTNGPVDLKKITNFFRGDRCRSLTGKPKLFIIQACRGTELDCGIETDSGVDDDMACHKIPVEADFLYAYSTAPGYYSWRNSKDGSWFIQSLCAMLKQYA
SENP luc ctr: counter-screen for SENP inhibitors: luminescence interference; shares compounds with SENP7 block; Pre-incubated SENP8/Z-RLRGG-aminoluciferin, luciferase luminescence interference; inhibition, % at 12.5 µM; hit rate 39% among 6,200;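 active = mean inhibition above about 50% when retested at one dose, limit read from the data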
A number is an active result; . = inactive; / = not tested or not shown. Compounds with a hit are over-represented: about 2.7% of the library has one in this group of screens.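 Rule for the calls, unless noted: active = mean inhibition above about 50% in the one-dose retest (limit read from the data); inactive = the rest.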

SMILES	SENP8 block-1	SENP6 block	SENP7 block	SENP8 block-2	HSP90 refold inh	SENP8 conf	SENP6 conf	SENP7 confirm	Casp3 SENP sel	SENP luc ctr
O=C(CNC(=O)c1ccccc1F)c1ccccc1	.	53.7	50.6	.	.	.	.	80.9	79.0	53.1
Cc1cc2ccccc2c(=O)[nH]1	.	.	.	.	.	/	/	/	/	/
CS(=O)(=O)c1ccc2nnn(OCC(=O)Nc3ccc(Br)cc3Br)c2c1	.	.	.	.	.	/	/	/	/	/
Cn1sc(NC(=O)c2ccc(Cl)cc2)nc1=O	66.7	.	80.7	.	.	.	.	68.7	53.3	51.8
Cn1cccc1C(=O)Nc1nc(-c2ccccn2)cs1	.	74	62	.	.	76	76	93	84	78
Fc1ccccc1/C=N/Nc1nc2ccccc2o1	.	.	70	.	.	.	.	.	.	.
Cc1sc(NC(=O)c2ccc(Br)s2)c(C(N)=O)c1C	.	76	51	.	.	.	.	.	.	.
COc1ccccc1NC(=O)C(Sc1ccccc1)c1ccccc1 (configuration not stated)	.	.	.	.	.	/	/	/	/	/
CCc1cccc(C)c1NC(=O)CCOc1ccccc1	.	.	.	.	.	/	/	/	/	/
Cc1ccccc1-c1csc(C(C)(O)c2cccnc2)n1 (configuration not stated)	/	/	/	.	/	/	/	/	/	/
Cc1ccc(NC(=O)c2ccc3c(c2)OCCO3)nc1	.	55.9	53.6	.	/	.	.	81.1	80.7	60.4
COC(=O)c1cccc(CSc2nc3ccccc3[nH]2)c1	.	65	72	.	.	.	50	83	64	68
COc1cc(OC)cc(C(=O)Nc2cccc(C(C)=O)c2)c1	.	65	68	.	.	58	53	82	78	63
CC(=O)N1N=C(c2ccc(C)cc2)OC1c1ccc(Br)cc1 (configuration not stated)	.	.	.	.	.	/	/	/	/	/
Oc1ccc(/C=N/Nc2cccc3cccnc23)c(O)c1	82	89	77	.	.	73	89	99	65	.
CN1C(=O)CSC1=Nc1ccc(Br)cc1	.	.	.	.	.	/	/	/	/	/
Oc1ccc(-c2nc3ccccn3c2NCc2ccco2)cc1	.	56	.	.	.	.	.	61	.	.
CCOC(=O)c1cnc2cc(-c3ccc(Cl)cc3)nn2c1N	.	.	.	.	.	/	/	/	/	/
COCCNc1nnc(SC(C)C(=O)Nc2ccc(-c3nc4ccc(C)cc4s3)cc2)s1 (configuration not stated)	.	.	.	.	.	/	/	/	/	/
Cc1ccc(-c2csc(NC(=O)c3ccc(F)cc3)c2C(=O)O)cc1	90	94	58	.	.	.	91	90	89	68
COc1ccc2oc(C(=O)OC/C(O)=C(\C#N)c3nc4ccccc4[nH]3)c(C)c2c1	.	.	.	.	.	/	/	/	/	/
CC12CCC(C(=O)Nc3ccccc3)(C/C1=N\O)C2(C)C (configuration not stated)	.	.	.	.	.	/	/	/	/	/
COc1cc(=O)n(C)c2ccccc12	.	.	.	.	.	/	/	/	/	/
CCOc1ccc(OCCSc2nc(C)cc(=O)[nH]2)cc1	70	66	51	.	.	.	72	61	79	.
Brc1ccc(-c2nc3ccccc3s2)s1	95	95	96	.	.	66	82	87	.	67
SMILES	SENP8 block-1	SENP6 block	SENP7 block	SENP8 block-2	HSP90 refold inh	SENP8 conf	SENP6 conf	SENP7 confirm	Casp3 SENP sel	SENP luc ctr
O=C(Nc1ccccc1)O/N=C/c1ccccc1Cl	.	.	56	.	.	60	53	77	.	53
O=C(Nc1ccc(-c2nc3cc(Cl)ccc3o2)cc1)C1CCCO1 (configuration not stated)	.	.	70	.	.	.	.	.	.	.
O=C(Nc1cccs1)Nc1ccccc1Br	.	50.1	.	.	.	.	.	74.8	.	.
O=C(/C=C/Nc1cccc(C(F)(F)F)c1)c1ccco1	.	.	.	.	.	/	/	/	/	/
O=C(O)c1cccc2c1C(=O)c1cc(Br)ccc1S2(=O)=O	.	.	.	.	/	/	/	/	/	/
CCOc1cc(-c2nc3ccccc3s2)ccc1O	.	.	.	.	.	/	/	/	/	/
COc1ccc(C(=O)N=c2sc3ccccc3n2C)cc1	68.8	.	77.1	.	.	.	.	.	.	.
O=C(Nc1nc2c(F)cccc2s1)c1ccc([N+](=O)[O-])o1	.	71	.	.	.	.	.	.	.	.
O=C(N/N=C/c1ccc(Sc2ccccn2)o1)c1cc2ccccc2cc1O	92.6	93.8	63.9	.	.	90.4	97.4	101.1	92.0	76.1
Cc1cccc(NC(=O)COc2ccc3c(c2)CCC3)n1	.	61	51	.	/	56	56	84	60	.
COc1cc2nc(Nc3ccc(C)c(C)c3)nc(N)c2cc1OC	.	.	.	.	.	/	/	/	/	/
COc1ccc(-c2nc3c(Br)c(N)c(Br)cc3o2)cc1	.	.	80	.	.	.	.	.	.	.
Cc1nnc(NC(=O)c2c(F)c(F)c(F)c(F)c2F)s1	.	.	.	.	.	/	/	/	/	/
C=CCn1c(SCC(=O)Nc2ccc(NC(=O)c3ccco3)c(OC)c2)nnc1-c1ccncc1	.	74	.	.	.	.	.	.	.	.
C=CCn1c(O)c(N=Nc2ccccc2O)c2ccccc21	.	.	.	.	/	/	/	/	/	/
O=C1N(CC(=O)N2CCc3ccccc32)CCN1Cc1ccccc1Cl	.	.	.	.	.	/	/	/	/	/
COCCNc1ncnc2c1ncn2[C@H]1CN(CCOC)C[C@@H](CO)O1	/	/	/	.	/	/	/	/	/	/
Cc1ccnc(NC(=O)c2sc3ccccc3c2Cl)c1	57	71	89	.	.	.	.	.	55	.
O=C(O)c1cc(O)c2c(c1)[C@H]([C@H]1c3cc(C(=O)O)cc(O)c3C(=O)c3c(O[C@@H]4O[C@H](CO)[C@@H](O)[C@H](O)[C@H]4O)cccc31)c1cccc(OC3O[C@H](CO)[C@@H](O)[C@H](O)[C@H]3O)c1C2=O (some centres not stated)	.	.	.	.	/	/	/	/	/	/
O=C(/C=C/c1ccc(Cl)cc1)c1cccnc1	.	.	.	.	.	/	/	/	/	/
O=C(O)c1ccnc(SCC(=O)c2ccccc2)c1	.	61	.	.	.	.	.	.	.	.
C[n+]1cccc2ccc3c(c21)OC(N)=C(C#N)C3c1ccccc1 (configuration not stated)	.	.	.	.	.	/	/	/	/	/
c1ccc(Nc2nc(-c3ccccc3)ns2)cc1	60	77	83	.	.	.	53	92	.	.
COc1ccc(/C=C(\C#N)C(=O)OCC(=O)Nc2ccc(-c3nc4ccc(C)cc4s3)cc2)cc1	.	.	53	.	.	.	.	.	.	54
